According to article PMC5540273 (PLoS ONE, 2017):

Experiments:
Details in all cases: concentration: 1 μM, replicates: in singlicate; n = 1
CDK4-cyclinD3 = system: CDK4-cyclinD3
CDK4 = system: CDK4
CDK5 = system: CDK5
CDK7 = system: CDK7
CDK8 = system: CDK8
CDK9 = system: CDK9
CDKL1 = system: CDKL1
CDKL2 = system: CDKL2
CDKL3 = system: CDKL3
CDKL5 = system: CDKL5
CHEK1 = system: CHEK1
CHEK2 = system: CHEK2
CIT = system: CIT
CLK1 = system: CLK1
CLK2 = system: CLK2
CLK3 = system: CLK3
CLK4 = system: CLK4
CSF1R-autoinhibited = system: CSF1R-autoinhibited
CSF1R = system: CSF1R
CSK = system: CSK
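Note: KINOMEscan kinase panel screen.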

Compound	%Inh (CDK4-cyclinD3) [%]	%Inh (CDK4) [%]	%Inh (CDK5) [%]	%Inh (CDK7) [%]	%Inh (CDK8) [%]	%Inh (CDK9) [%]	%Inh (CDKL1) [%]	%Inh (CDKL2) [%]	%Inh (CDKL3) [%]	%Inh (CDKL5) [%]	%Inh (CHEK1) [%]	%Inh (CHEK2) [%]	%Inh (CIT) [%]	%Inh (CLK1) [%]	%Inh (CLK2) [%]	%Inh (CLK3) [%]	%Inh (CLK4) [%]	%Inh (CSF1R-autoinhibited) [%]	%Inh (CSF1R) [%]	%Inh (CSK) [%]
O=c1cc(N2CCOCC2)nc2n(Cc3cccc(F)c3)ccn12 [GSK2297430]	0	19	0	0	26	0	0	0	0	0	0	0	26	33	0	30	45	0	0	0
CNc1ncnc2[nH]ncc12 [SKF-18355]	0	17	0	0	0	0	8	30	19	3	0	0	9	19	8	9	0	0	0	0
CN(C1=C(c2ccccc2)C(=O)NC1=O)c1ccccc1 [SB-334860]	9	5	6	15	4	9	6	0	0	8	0	16	37	24	12	0	6	0	18	6
CCCCCc1nc2c(N)ncnc2n1CCCCC [SKF-97255]	0	13	0	2	8	0	26	0	16	7	0	0	9	24	14	3	17	0	17	0
NS(=O)(=O)c1cccc(-c2ccc3ncc(N4CCOCC4)nc3c2)c1 [GSK1535721]	0	12	0	20	31	3	15	0	0	0	0	37	7	11	12	0	18	8	0	0
Cc1cn2c(=O)cc(N3CCOCC3)nc2n1Cc1cccc(Cl)c1Cl [GSK2334006]	0	3	2	0	15	0	0	3	0	2	25	0	17	35	0	11	26	0	5	0
O=C(NCCNc1ccnc(Nc2ccc(F)cc2)n1)c1cc2ccccc2s1 [GSK1379874]	0	0	0	0	38	0	8	5	0	0	2	0	22	29	0	26	37	8	0	0
CN1c2ccc(NCc3ccc(F)cc3)cc2-c2c(cnn2C)S1(=O)=O	0	0	6	0	62	15	20	19	0	0	0	0	0	0	0	0	0	1	0	0
COc1ccc(Nc2nccc(N3CCC(NC(=O)Nc4cc(C)ccc4C)C3)n2)cc1 (centres unmarked) [GSK1379741]	0	0	0	0	11	0	0	44	0	5	0	0	5	14	0	0	0	0	4	0
Cc1cccc(Cn2ccn3c(=O)cc(N4CCOCC4)nc23)c1 [GSK2297542]	0	6	0	0	31	0	20	29	0	0	13	4	23	50	20	58	45	8	11	55
